Here are results for 20 molecules from PubChem BioAssay (Tox21).

The source made the active and inactive calls. Unless noted, calls follow the shape of the dose curve; as a rule, active = well fitted curve in the direction sought with a large enough effect in the repeat runs; inconclusive = weak or mixed curves; inactive = flat fitted curve, though single readings scatter.

The nature of test [1]: qHTS assay to test for compound auto fluorescence at 535 nm (green) in HEK293 cells (AID 720680).
Test [2] in a line: qHTS assay to test for compound auto fluorescence at 460 nm (blue) in HEK293 cell free culture (AID 720681). Summed up: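 Test compounds were pinned into cell-free culture medium (DMEM with 10% FBS) and fluorescence was read directly at Ex/Em 405/460 nm. Signals were expressed as fluorescence equivalents of triamterene, with DMSO vehicle as control.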
The nature of test [3]: qHTS assay to test for compound auto fluorescence at 535 nm (green) in HEK293 cell free culture (AID 720682). In short, it runs like this: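 Fluorescein serves as the green reference fluorophore; each compound's intrinsic emission at 535 nm (excitation 485 nm) is reported as an equivalent amount of that dye, measured in serum-containing DMEM without cells.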
Test [4] is described as follows: qHTS assay to test for compound auto fluorescence at 590 nm (red) in HEK293 cell free culture (AID 720683). Summed up:
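Tox21 10K library compounds were pinned into cell-free DMEM with 10% FBS and fluorescence was read at excitation 540 nm. Activity is expressed as Rose Bengal sodium equivalency.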

The nature of test [5]: qHTS assay to test for compound auto fluorescence at 590 nm (red) in HepG2 cell free culture (AID 720684). In short, it runs like this: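 Measured in medium alone (MEM containing 10% FBS) following pintool addition of compound; emission at 590 nm with 540 nm excitation, referenced to Rose Bengal sodium.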
Test [6] in a line: qHTS assay to test for compound auto fluorescence at 460 nm (blue) in HepG2 cell free culture (AID 720685). In short, it runs like this: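 Compound (23 nL) or DMSO pinned into cell-free MEM with 10% FBS; blue fluorescence read at 405/460 nm excitation/emission, expressed as auto-fluorescence equivalency to triamterene.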
The nature of test [7]: qHTS assay to test for compound auto fluorescence at 535 nm (green) in HepG2 cell free culture (AID 720686).
Test [8] is described as follows: qHTS assay to test for compound auto fluorescence at 460 nm (blue) in HepG2 cells (AID 720687). In short, it runs like this: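 Cells (2,000/well in MEM with 10% FBS) attached overnight at 37 C, then were exposed to compound or DMSO for 1 hr at 37 C, 5% CO2. Fluorescence read at Ex/Em 405/460 nm, expressed as triamterene-equivalent signal.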
The target of test [9] is Glucocorticoid receptor (Homo sapiens) (UniProt P04150). As to the kind of experiment: qHTS assay to identify small molecule agonists of the glucocorticoid receptor (GR) signaling pathway (AID 720691; active = well fitted activation curve with a large enough effect in the signal ratio in the repeat runs, not every such curve was filed as active; inconclusive = weak or mixed curves, or effect the other way; inactive = no such curve, though single readings can be large or run the other way; the % refers to the signal ratio; also: potency is read from the fitted curve at half-maximal effect). Particulars: GR-bla HeLa, beta-lactamase reporter ratio, 18 h; activation: at 62.4 µM (top of the series). Summed up: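 qHTS in GR-bla HeLa cells: 4 h settling at 37 C/5% CO2, 18 h compound incubation at 37 C, 2 h LiveBLAzer B/G FRET substrate at room temperature, fluorescence intensity measured.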

Test [10] shares this target. Put plainly: qHTS assay to identify small molecule antagonists of the glucocorticoid receptor (GR) signaling pathway (AID 720692; active = well fitted inhibition curve with a large enough effect in the signal ratio in the repeat runs, not every such curve was filed as active; inconclusive = weak or mixed curves, or effect the other way; inactive = no such curve, though single readings can be large or run the other way; the % refers to the signal ratio). In short, it runs like this: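 Inhibition of glucocorticoid signalling is measured in HeLa cells with a GRE-controlled beta-lactamase reporter; cells are co-treated with compound and 5 nM dexamethasone (final) for 18 h before FRET substrate readout.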

Chain of Glucocorticoid receptor (Homo sapiens) (P04150 whole entry, looked up): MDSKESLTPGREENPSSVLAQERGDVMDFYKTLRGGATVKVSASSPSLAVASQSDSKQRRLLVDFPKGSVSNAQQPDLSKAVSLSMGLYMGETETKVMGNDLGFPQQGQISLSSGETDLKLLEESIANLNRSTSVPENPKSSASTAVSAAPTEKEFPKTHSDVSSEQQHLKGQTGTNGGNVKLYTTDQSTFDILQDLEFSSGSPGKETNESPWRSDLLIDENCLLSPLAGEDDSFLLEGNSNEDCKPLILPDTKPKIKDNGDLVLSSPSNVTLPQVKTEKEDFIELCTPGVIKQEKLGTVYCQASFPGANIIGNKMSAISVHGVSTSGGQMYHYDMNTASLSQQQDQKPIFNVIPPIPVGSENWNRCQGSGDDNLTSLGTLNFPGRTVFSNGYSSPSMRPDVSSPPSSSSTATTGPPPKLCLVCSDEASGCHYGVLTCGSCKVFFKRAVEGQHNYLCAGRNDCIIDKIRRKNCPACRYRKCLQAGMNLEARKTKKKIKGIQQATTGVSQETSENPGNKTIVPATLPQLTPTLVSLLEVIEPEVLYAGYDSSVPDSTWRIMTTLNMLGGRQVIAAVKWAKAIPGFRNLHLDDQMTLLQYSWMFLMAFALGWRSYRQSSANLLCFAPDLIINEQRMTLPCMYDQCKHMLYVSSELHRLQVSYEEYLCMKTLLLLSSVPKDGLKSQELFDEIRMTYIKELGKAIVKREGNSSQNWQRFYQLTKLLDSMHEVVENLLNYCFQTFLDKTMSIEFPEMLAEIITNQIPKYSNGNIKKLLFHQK

For `C[C@]12C=CC(=O)C=C1CC[C@@H]1[C@@H]2[C@@H](O)C[C@@]2(C)[C@H]1CC[C@]2(O)C(=O)COC(=O)CCC(=O)O`, the Potency entry in [1], in test [2], in test [3], in test [4], in test [5] and in [7] was “inactive” in each case. For the same molecule, the outcome in test [6] and in [8] was inactive. Besides, in test [9], the Potency is 268 nM [inconclusive] (active).

Consider `CC(=O)O[C@]1(C(C)=O)CC[C@H]2[C@@H]3CCC4=CC(=O)CC[C@]4(C)[C@@]3(F)[C@@H](O)C[C@@]21C`, for which the Potency entry in [1], in test [2], in [3], in test [4], in test [5] and in test [7] was “inactive” throughout. In addition, the molecule was called inactive in [6] and in [8]. Moreover, the Potency in test [9] was 37.9 nM (active).

Regarding `CC(=O)O[C@H]1CC[C@@]2(C)C(=CC[C@H]3[C@@H]4CC[C@H](C(C)=O)[C@@]4(C)CC[C@@H]32)C1`, the Potency entry in [1], in test [2], in [3], in test [4], in test [5] and in test [7] was “inactive” in each case. Further, in [9], the Potency result was “inactive”. The result in test [6] and in test [8] was inactive.

For the molecule `CN(C)CCCN1c2ccccc2C(C)(C)c2ccccc21`, the Potency result in [1], in [2], in test [3], in [4], in test [5] and in [7] was “inactive” each time. The Potency result in test [9] is “inactive”. The result in test [6] and in test [8] was inactive.

Consider `CCOC(=O)c1cc(-c2ccccc2)nc2ccc(C)cc12`, for which the Potency result in [1], in [2], in test [3], in test [4], in [5] and in test [7] was “inactive” each time. For the same molecule, the Potency result in test [9] was “inactive”. The call in test [6] and in [8] was inactive.

Consider `C[C@H]1C[C@@H]2[C@H]([C@@H](O)C[C@@]3(C)[C@H]2CC[C@]3(O)C(=O)COC(=O)CCC(=O)O)[C@@]2(C)C=CC(=O)C=C12`, for which the Potency result in test [1], in test [2], in [3], in test [4], in test [5] and in test [7] was “inactive” in each case. Besides, the result in test [6] and in test [8] was inactive. Further, the Potency in test [9] was 26.8 nM [inconclusive] (active).

For `COc1cc2c(cc1OC)CC(=O)N(CCCN(C)C[C@H]1Cc3cc(OC)c(OC)cc31)CC2`, the Potency entry in test [1], in [2], in test [3], in test [4], in [5] and in test [7] was “inactive” in each case. In test [9], the Potency entry was “inactive”. Further, the call in test [6] and in test [8] was inactive.

On to `CN[C@@H]1[C@@H](O)[C@@H](O[C@@H]2[C@@H](O)[C@H](O[C@H]3O[C@H](CN)[C@@H](O)[C@H](O)[C@H]3O)[C@@H](N)C[C@H]2NC(=O)C(O)CN)OC[C@]1(C)O` (some centres undefined), for which the Potency entry in [1], in test [2], in test [3], in test [4], in test [5] and in test [7] was “inactive” in each case. The outcome in test [6] and in test [8] was inactive. In addition, in test [9], the Potency is 6010 nM (active).

With `COc1ccc2c(=O)c(C)c(-c3ccccc3)oc2c1CN(C)C`, the Potency result in test [1], in [2], in test [3], in [4], in test [5] and in test [7] was “inactive” in each case. Moreover, in test [9], the Potency entry was “inactive”. For the same molecule, the call in test [6] and in test [8] was inactive.

`CO/N=C(\C(=O)N[C@@H]1C(=O)N2C(C(=O)O)=CCS[C@H]12)c1csc(N)n1`: the Potency entry in [1], in test [2], in test [3], in test [4], in test [5] and in test [7] was “inactive” throughout. The Potency entry in [9] was “inactive”. Moreover, the result in test [6] and in test [8] was inactive.

As to `COc1cc(Br)c(C[N+]2(CCOCCC3CCC4CC3C4(C)C)CCOCC2)cc1OC` (centres undefined), the Potency entry in test [1], in test [2], in [3], in [4], in test [5] and in test [7] was “inactive” in each case. Also, the Potency result in test [9] is “inactive”. Further, the outcome in [6] and in test [8] was inactive.

On to `C[C@@H]1C[C@H]2C3C[C@H](F)C4=CC(=O)C=CC4(C)[C@@]3(F)[C@@H](O)CC2(C)[C@@]1(O)C(=O)COC(=O)C(C)(C)C` (some centres undefined), for which the Potency entry in test [1], in test [2], in test [3], in [4], in test [5] and in test [7] was “inactive” throughout. Besides, the molecule was classed as inactive in test [6] and in [8]. In addition, the Potency in [9] was 6.7 nM [inconclusive] (active).

Consider `CC[C@H]1NC(=O)[C@@H](NC(=O)c2ncccc2O)[C@@H](C)OC(=O)[C@H](c2ccccc2)NC(=O)[C@@H]2CC(=O)CCN2C(=O)[C@H](Cc2ccccc2)N(C)C(=O)[C@@H]2CCCN2C1=O`, for which the Potency result in test [1], in test [2], in [3], in [4], in test [5] and in test [7] was “inactive” throughout. Besides, in test [9], the Potency result was “inactive”. For the same molecule, the molecule was called inactive in test [6] and in test [8].

Take `COc1ccc(CC2c3cc(OC)c(OC)cc3CC[N+]2(C)CCC(=O)OCCCCCOC(=O)CC[N+]2(C)CCc3cc(OC)c(OC)cc3C2Cc2ccc(OC)c(OC)c2)cc1OC` (centres undefined): the Potency entry in [1], in [2], in test [3], in test [4], in test [5] and in test [7] was “inactive” each time. Also, the outcome in [6] and in test [8] was inactive. Also, the Potency in test [9] is 1290 nM [inconclusive] (active).

As to `N[C@@H](C(=O)N[C@@H]1C(=O)N2C(C(=O)O)=C(Cl)CC[C@H]12)c1ccccc1`, the Potency entry in [1], in test [2], in test [3], in test [4], in test [5] and in test [7] was “inactive” each time. For the same molecule, the result in test [6] and in [8] was inactive. The Potency in test [9] is 21300 nM (active).

On to `CC1=C(/C=C/C(C)=C/C=C/C(C)=C/C(=O)Oc2c(C)c(C)c3c(c2C)CC[C@@](C)(CCC[C@H](C)CCC[C@H](C)CCCC(C)C)O3)C(C)(C)CCC1`, for which the Potency result in [1], in test [2], in test [3], in test [4], in test [5] and in test [7] was “inactive” throughout. In addition, the Potency result in [9] is “inactive”. Besides, the molecule was classed as inactive in [6] and in [8].

For the molecule `NC[C@@H]1O[C@H](O[C@H]2[C@@H](O)[C@H](O[C@@H]3[C@@H](O)[C@H](N)C[C@H](N)[C@H]3O[C@H]3O[C@H](CO)[C@@H](O)[C@H](O)[C@H]3N)O[C@@H]2CO)[C@H](N)[C@@H](O)[C@@H]1O`, the Potency result in test [1], in test [2], in test [3], in test [4], in [5] and in [7] was “inactive” throughout. The Potency result in test [9] and in test [10] was “inactive” each time. In addition, the result in test [6] and in test [8] was inactive.

As to `CC(=O)Nc1c(I)c(C(=O)O)c(I)c(N(C)C(C)=O)c1I`, the Potency entry in test [1], in test [2], in [3], in test [4], in test [5] and in test [7] was “inactive” throughout. Besides, the Potency result in test [9] and in test [10] was “inactive” throughout. Also, the call in test [6] and in test [8] was inactive.

As to `CS(=O)(=O)OCC(O)C(O)COS(C)(=O)=O` (centres undefined), the Potency result in test [1], in test [2], in test [3], in test [4], in test [5] and in test [7] was “inactive” in each case. Moreover, the Potency entry in test [9] and in test [10] was “inactive” throughout. Also, the molecule was classed as inactive in [6] and in [8].

With `CN1[C@@H]2CC[C@H]1CC(OC(c1ccccc1)c1ccccc1)C2` (some centres undefined), the Potency entry in [1], in test [2], in test [3], in [4], in test [5] and in test [7] was “inactive” throughout. The Potency result in [9] and in [10] was “inactive” in each case. The molecule was called inactive in test [6] and in [8].
